{
  "source": "PubChem BioAssay (NCATS)",
  "note": "Records with an inconclusive call do not appear. Active and inactive are the calls of the source. Calls follow the shape of the dose curve; as a rule, active = well fitted inhibition curve with a large enough effect; inconclusive = small, poorly fitted or top-dose-only effect; inactive = no such curve, though single readings can be large or run the other way. % is scaled to controls: 0 for no effect and ±100 for the full control effect; potency is read from the fitted curve at half-maximal effect.",
  "data": [
    {"target": "Retinaldehyde dehydrogenase 3 (Homo sapiens) (UniProt P47895)", "test": "qHTS for Inhibitors of the Aldehyde Dehydrogenase Family (ALDH1A3) Confirmatory screens (AID 2061311); also: nearly all actives have a fitted effect of over 60% in size", "settings": "ALDH inhibition qHTS; series mostly up to 46 µM; activity change, negative = inhibition: at the top concentration", "values": [
      {"smiles": "CN(C)Cc1nnc(C2CC(NC(=O)c3ccc4scnc4c3)C2)n1C", "note": "(stereo not drawn)", "activity change, negative = inhibition": "-5.86% (inactive)"},
      {"smiles": "CCOc1ccccc1NC(=O)Nc1cc(C(=O)NCc2ccc(C)cc2)ccc1N1CCCC1", "activity change, negative = inhibition": "1.94% (inactive)"},
      {"smiles": "CCOc1ccc(CCNC(=O)c2cc3sccc3n2CC)cc1OCC", "activity change, negative = inhibition": "-29% (inactive)"},
      {"smiles": "COc1ccccc1-n1c(=O)c(C(=O)NC(C)C)nc2cccnc21", "outcome": "inactive"},
      {"smiles": "O=C(CN1CCN(c2ccc(Cl)cc2)CC1)Nc1ccc(F)c(F)c1", "activity change, negative = inhibition": "-33% (inactive)"},
      {"smiles": "O=C(Cn1cnc2onc(-c3ccc(Cl)cc3)c2c1=O)Nc1ccc(F)cc1", "activity change, negative = inhibition": "-20.8% (inactive)"},
      {"smiles": "Cc1cccc(-c2ccc(CN)cc2)c1", "activity change, negative = inhibition": "3.83% (inactive)"},
      {"smiles": "O=C(Nc1ccc([C@@H](O)[C@H]2COCC(=O)N2CCCc2ccccc2)cc1)c1ccco1", "activity change, negative = inhibition": "-46.4% (inactive)"},
      {"smiles": "COCCNC(=O)c1cc(-c2ccc(OC)cc2)nc2c1c(C)nn2-c1ccccc1", "Potency": "25.1 µM (active)"},
      {"smiles": "CCOc1ccc(NC(=O)NCCCN2CCN(c3ccc(OC)cc3)CC2)cc1", "activity change, negative = inhibition": "-51.7% (inactive)"},
      {"smiles": "CC(=O)NC(c1ccco1)c1cc(Cl)c2ccccc2c1O", "note": "(stereo not drawn)", "Potency": "11.3 µM (active)"},
      {"smiles": "COCCn1c(CNC(=O)c2cc([N+](=O)[O-])ccc2Cl)nc2cccnc21", "outcome": "inactive"},
      {"smiles": "CCn1nc(-c2cccc(-c3ccnn3C)c2)nc1N(C)C", "outcome": "inactive"},
      {"smiles": "CN(C(=O)c1cnc2n[nH]c(-c3ccccc3)c2n1)c1ccccc1", "activity change, negative = inhibition": "-33.3% (inactive)"},
      {"smiles": "CCc1nn(-c2ccc(OC)cc2)c(Oc2ccccc2F)c1CCC(=O)NC(C)C", "activity change, negative = inhibition": "-9.42% (inactive)"},
      {"smiles": "O=C(Nc1ccccc1Cl)c1nc2cccnc2n(Cc2ccccc2)c1=O", "activity change, negative = inhibition": "-11% (inactive)"},
      {"smiles": "Cc1ccc(C(=O)c2cn(Cc3cccc(F)c3)c3nc(C)ccc3c2=O)cc1", "activity change, negative = inhibition": "-9.43% (inactive)"},
      {"smiles": "COc1cccc(CCC(=O)NCc2nnc3c(-c4nc(C)no4)cccn23)c1", "activity change, negative = inhibition": "-20.1% (inactive)"},
      {"smiles": "N#Cc1cccc(C(=O)Nc2ccc3c(N4CCOCC4)ncnc3c2)c1", "activity change, negative = inhibition": "1.89% (inactive)"},
      {"smiles": "CN1Cc2nc(Nc3ccc(C(F)(F)F)cc3)ccc2OCC1=O", "Potency": "15.8 µM (active)"},
      {"smiles": "CCc1cccc(C)c1NC(=O)CSc1nc2ccncc2[nH]1", "activity change, negative = inhibition": "2.34% (inactive)"},
      {"smiles": "Cn1ncc2c(C(=O)NCc3ccc(F)cc3)cc(-c3ccc(F)cc3)nc21", "activity change, negative = inhibition": "-26.5% (inactive)"},
      {"smiles": "Cc1cc2ncc(C(=O)NCCc3ccccc3F)cn2n1", "activity change, negative = inhibition": "-13.1% (inactive)"}
    ]}
  ]
}
